Source: PubChem BioAssay (Tox21)
Results filed as inconclusive are left out. Entries that show only a call come without a potency. The source made the active and inactive calls. Unless noted, the call rests on the fitted dose curve; in most records, active means well fitted cell-killing curve with a large enough effect in the repeat runs; inconclusive means weak or mixed curves, or effect the other way; inactive means no such curve, though single readings can be large or run the other way.

Molecular target: Bile acid receptor (Homo sapiens) (UniProt Q96RI1)
Test: qHTS assay to identify small molecule antagonists of the farnesoid-X-receptor (FXR) signaling pathway (AID 743217; active means well fitted inhibition curve with a large enough effect in the signal ratio in the repeat runs, not every such curve was filed as active; the % refers to the signal ratio)
Settings: HEK293T FXR-UAS-bla, beta-lactamase ratio, CDCA-stimulated, 16 h; series mostly up to 62.6 µM
How it was run: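 Quantitative HTS, beta-lactamase reporter format: FXR-UAS-bla HEK 293T cells co-treated 16 h at 37 °C with compounds and 50 uM final chenodeoxycholic acid, then read by B/G FRET fluorescence.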

Bile acid receptor (Homo sapiens), sequence (Q96RI1 whole entry, looked up): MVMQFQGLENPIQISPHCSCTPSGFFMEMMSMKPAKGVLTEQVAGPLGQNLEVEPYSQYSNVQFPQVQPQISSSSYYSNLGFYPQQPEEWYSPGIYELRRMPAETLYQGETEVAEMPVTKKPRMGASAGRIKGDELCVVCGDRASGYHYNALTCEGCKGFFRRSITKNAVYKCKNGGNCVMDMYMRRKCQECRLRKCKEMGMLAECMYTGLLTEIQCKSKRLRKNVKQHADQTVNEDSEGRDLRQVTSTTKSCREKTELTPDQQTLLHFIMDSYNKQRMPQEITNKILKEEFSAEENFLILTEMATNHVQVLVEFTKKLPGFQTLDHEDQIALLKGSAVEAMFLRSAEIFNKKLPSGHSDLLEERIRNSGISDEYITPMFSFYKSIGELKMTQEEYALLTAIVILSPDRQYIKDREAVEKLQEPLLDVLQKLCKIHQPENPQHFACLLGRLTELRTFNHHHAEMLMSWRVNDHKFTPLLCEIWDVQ

Row | Structure (SMILES) | activity change, negative = inhibition | outcome
1 | CCC(C)S (stereo not given) | 3.24% [at 2.69 µM] (inactive) | –
2 | CCCCCCOC(=O)CCCCC(=O)OCCCCCC | – | inactive
3 | CC/C=C\CCOC(C)=O | – | inactive
4 | C=C(C)CS(=O)(=O)O | – | inactive
5 | Nc1cc(=O)[nH]c(N)n1 | – | inactive
6 | CC(=O)OCC(=O)[C@@]1(O)CCC2C3CCC4=CC(=O)CC[C@]4(C)C3[C@@H](O)C[C@@]21C (stereo not given in full) | – | inactive
7 | NS(=O)(=O)c1ccc(C(=O)O)cc1 | – | inactive
8 | CC(C[N+](C)(C)C)OC(N)=O (stereo not given) | – | inactive
9 | OCCOc1ccc(OCCO)cc1 | – | inactive
10 | CC(C)NC(=O)NC(C)C | – | inactive
11 | Cn1cc(S(C)=O)c(=O)c2ccc(F)cc21 (stereo not given) | – | inactive
12 | O=c1n(CCO)c(=O)n(CCO)c(=O)n1CCO | – | inactive

Tested on: not listed separately
Test: qHTS assay to identify small molecule agonists of the farnesoid-X-receptor (FXR) signaling pathway - cell viability counter screen (AID 743218); further: nearly all actives have a fitted effect of over 45% in size
Settings: FXR-bla HEK293T viability, CellTiter-Glo luminescence, 16 h; series mostly up to 62.6 µM
How it was run: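 Same-well cytotoxicity check on FXR-UAS-bla HEK 293T cells: 5 h attachment, 16 h compound at 37 C, CellTiter-Glo luminescence read at room temperature after 30 min.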

Row | Structure (SMILES) | Potency | viability change, negative = cytotoxic
13 | Cn1c(N)c(N=O)c(=O)n(C)c1=O | inactive | –
14 | N[C@H](C(=O)O)c1ccc(O)cc1 | inactive | –
15 | Nc1ccccc1S(=O)(=O)O | inactive | –
16 | COc1c(N2C[C@@H]3CCCN[C@@H]3C2)c(F)cc2c(=O)c(C(=O)O)cn(C3CC3)c12 | inactive | –
17 | CC(=O)OCC(CCn1cnc2cnc(N)nc21)COC(C)=O | inactive | –
18 | CCn1nc(C(=O)O)c(=O)c2cc3c(cc21)OCO3 | inactive | –
19 | CCC(C)S (stereo not given) | – | 7.12% [at 2.7 µM] (inactive)
20 | CC/C=C\CCOC(C)=O | inactive | –
21 | C[C@H]1C[C@@H](O)CC(C)(C)C1 | inactive | –
22 | O=C1OC(=O)C2CCCCC12 (stereo not given) | inactive | –
23 | O=C1CC2CC1C1CCCC21 (stereo not given) | inactive | –
24 | CCCN(CCC)CCc1cccc2c1CC(=O)N2 | inactive | –
25 | C=C(C)CS(=O)(=O)O | inactive | –
26 | NCCCNCCSP(=O)(O)O | – | 7.81% [at 13.2 µM] (inactive)
27 | CC(=O)OCC(=O)[C@@]1(O)CCC2C3CCC4=CC(=O)CC[C@]4(C)C3[C@@H](O)C[C@@]21C (stereo not given in full) | inactive | –
28 | NS(=O)(=O)c1ccc(C(=O)O)cc1 | inactive | –
29 | O=c1cc(CO)occ1O | inactive | –
30 | O=c1[nH]c(=O)n([C@H]2C[C@H](O)[C@@H](CO)O2)cc1I | inactive | –
31 | CC(C[N+](C)(C)C)OC(N)=O (stereo not given) | inactive | –
32 | CO[Si](CCCOCC1CO1)(OC)OC (stereo not given) | inactive | –
33 | CN1C(=O)N(C)C(O)C1O (stereo not given) | inactive | –
34 | CC1=CC(C)C(C=O)CC1 (stereo not given) | inactive | –
35 | OCCOc1ccc(OCCO)cc1 | inactive | –
36 | O=C(O)c1ccccc1OP(=O)(O)O | inactive | –
37 | CCN(CC)CCNC(=O)c1cc(S(C)(=O)=O)ccc1OC | inactive | –
38 | Cn1cc(S(C)=O)c(=O)c2ccc(F)cc21 (stereo not given) | inactive | –
39 | CC(C)c1cc2c(cc1S(=O)(=O)O)[C@@]1(C)CCC[C@@](C)(C(=O)O)[C@@H]1CC2 | inactive | –
40 | O=c1n(CCO)c(=O)n(CCO)c(=O)n1CCO | inactive | –
41 | CCC(C)C1CCCCC1=O (stereo not given) | inactive | –
42 | COC(C)(C)CCCC(C)CC=O (stereo not given) | inactive | –

Molecular target: Bile acid receptor (Homo sapiens) (UniProt Q96RI1)
Test: qHTS assay to identify small molecule agonists of the farnesoid-X-receptor (FXR) signaling pathway (AID 743220; active means well fitted activation curve with a large enough effect in the signal ratio in the repeat runs, not every such curve was filed as active; the % refers to the signal ratio)
Settings: HEK293T FXR-UAS-bla, beta-lactamase FRET ratio, 16 h; series mostly up to 62.6 µM
How it was run: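 FXR-UAS-bla HEK 293T cells carrying a UAS-driven beta-lactamase reporter were plated for 5 h at 37C/5% CO2, then exposed to DMSO-dissolved Tox21 10K compounds for 16 h at 37C. A LiveBLAzer B/G FRET substrate was loaded for 2 h at room temperature before fluorescence reading.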

Row | Structure (SMILES) | outcome | activation
43 | COc1c(N2C[C@@H]3CCCN[C@@H]3C2)c(F)cc2c(=O)c(C(=O)O)cn(C3CC3)c12 | inactive | –
44 | CCC(C)S (stereo not given) | – | -0.872% [at 2.7 µM] (inactive)
45 | CCCCCCOC(=O)CCCCC(=O)OCCCCCC | inactive | –
46 | CC/C=C\CCOC(C)=O | inactive | –
47 | C[C@H]1C[C@@H](O)CC(C)(C)C1 | inactive | –
48 | O=C1CC2CC1C1CCCC21 (stereo not given) | inactive | –
49 | C=C(C)CS(=O)(=O)O | inactive | –
50 | Nc1cc(=O)[nH]c(N)n1 | inactive | –
51 | NCCCNCCSP(=O)(O)O | – | 0.213% [at 13.2 µM] (inactive)
52 | CC(=O)OCC(=O)[C@@]1(O)CCC2C3CCC4=CC(=O)CC[C@]4(C)C3[C@@H](O)C[C@@]21C (stereo not given in full) | inactive | –
53 | NS(=O)(=O)c1ccc(C(=O)O)cc1 | inactive | –
54 | CCOc1ccc(C(=O)OCCN(CC)CC)cc1 | inactive | –
55 | CC(C[N+](C)(C)C)OC(N)=O (stereo not given) | inactive | –
56 | CO[Si](CCCOCC1CO1)(OC)OC (stereo not given) | inactive | –
57 | CC(C)NC(=O)NC(C)C | inactive | –
58 | Cn1cc(S(C)=O)c(=O)c2ccc(F)cc21 (stereo not given) | inactive | –
59 | O=c1n(CCO)c(=O)n(CCO)c(=O)n1CCO | inactive | –
60 | COC(C)(C)CCCC(C)CC=O (stereo not given) | inactive | –

Tested on: not listed separately
Test: qHTS assay to identify small molecule antagonists of the farnesoid-X-receptor (FXR) signaling pathway - cell viability counter screen (AID 743221; active means well fitted cell-killing curve with a large enough effect in the repeat runs, not every such curve was filed as active; further: nearly all actives have a fitted effect of over 50% in size)
Settings: FXR-bla HEK293T viability, CellTiter-Glo luminescence, 16 h; series mostly up to 62.6 µM
How it was run: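 HEK 293T FXR-bla cells, 5 h pre-incubation; compound + CDCA 50 uM final, 16 h, 37 C; beta-lactamase FRET read first, then CellTiter-Glo luminescence, 30 min RT.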

Row | Structure (SMILES) | Potency | activity change, negative = cytotoxicity
61 | N[C@H](C(=O)O)c1ccc(O)cc1 | inactive | –
62 | COc1c(N2C[C@@H]3CCCN[C@@H]3C2)c(F)cc2c(=O)c(C(=O)O)cn(C3CC3)c12 | inactive | –
63 | CC(=O)OCC(CCn1cnc2cnc(N)nc21)COC(C)=O | inactive | –
64 | CCn1nc(C(=O)O)c(=O)c2cc3c(cc21)OCO3 | inactive | –
65 | CCC(C)S (stereo not given) | – | 5.23% [at 2.69 µM] (inactive)
66 | CCCCCCOC(=O)CCCCC(=O)OCCCCCC | inactive | –
67 | CC/C=C\CCOC(C)=O | inactive | –
68 | CCCN(CCC)CCc1cccc2c1CC(=O)N2 | inactive | –
69 | Nc1cc(=O)[nH]c(N)n1 | inactive | –
70 | NCCCNCCSP(=O)(O)O | – | 2.46% [at 13.2 µM] (inactive)
71 | CC(=O)OCC(=O)[C@@]1(O)CCC2C3CCC4=CC(=O)CC[C@]4(C)C3[C@@H](O)C[C@@]21C (stereo not given in full) | inactive | –
72 | NS(=O)(=O)c1ccc(C(=O)O)cc1 | inactive | –
73 | O=c1cc(CO)occ1O | inactive | –
74 | O=c1[nH]c(=O)n([C@H]2C[C@H](O)[C@@H](CO)O2)cc1I | inactive | –
75 | CC(C[N+](C)(C)C)OC(N)=O (stereo not given) | inactive | –
76 | CO[Si](CCCOCC1CO1)(OC)OC (stereo not given) | inactive | –
77 | CN1C(=O)N(C)C(O)C1O (stereo not given) | inactive | –
78 | OCCOc1ccc(OCCO)cc1 | inactive | –
79 | O=C(O)c1ccccc1OP(=O)(O)O | inactive | –
80 | CCN(CC)CCNC(=O)c1cc(S(C)(=O)=O)ccc1OC | inactive | –
81 | Cn1cc(S(C)=O)c(=O)c2ccc(F)cc21 (stereo not given) | inactive | –
82 | CC(C)c1cc2c(cc1S(=O)(=O)O)[C@@]1(C)CCC[C@@](C)(C(=O)O)[C@@H]1CC2 | inactive | –
83 | O=c1n(CCO)c(=O)n(CCO)c(=O)n1CCO | inactive | –
84 | CCC(C)C1CCCCC1=O (stereo not given) | inactive | –
85 | COC(C)(C)CCCC(C)CC=O (stereo not given) | inactive | –
